Experimental data from the supplement of paper PMC3334620.
Whole data set: some 33,000 sequences, median “E-score (-0.5 to 0.5)” near -0.021, cut for the highest 2% near 0.32. This is one part of a sample in which the highest values are shown more often than they occur.

What follows are sequences tested against T1, Zap1 (UniProt P47043) (assay: PBM E-score (8-mer binding enrichment) (E-score (-0.5 to 0.5)); higher = stronger / more preferred TF binding). Conditions: protein concentration: 200 nM; construct: GST-full length.
T1 sequence: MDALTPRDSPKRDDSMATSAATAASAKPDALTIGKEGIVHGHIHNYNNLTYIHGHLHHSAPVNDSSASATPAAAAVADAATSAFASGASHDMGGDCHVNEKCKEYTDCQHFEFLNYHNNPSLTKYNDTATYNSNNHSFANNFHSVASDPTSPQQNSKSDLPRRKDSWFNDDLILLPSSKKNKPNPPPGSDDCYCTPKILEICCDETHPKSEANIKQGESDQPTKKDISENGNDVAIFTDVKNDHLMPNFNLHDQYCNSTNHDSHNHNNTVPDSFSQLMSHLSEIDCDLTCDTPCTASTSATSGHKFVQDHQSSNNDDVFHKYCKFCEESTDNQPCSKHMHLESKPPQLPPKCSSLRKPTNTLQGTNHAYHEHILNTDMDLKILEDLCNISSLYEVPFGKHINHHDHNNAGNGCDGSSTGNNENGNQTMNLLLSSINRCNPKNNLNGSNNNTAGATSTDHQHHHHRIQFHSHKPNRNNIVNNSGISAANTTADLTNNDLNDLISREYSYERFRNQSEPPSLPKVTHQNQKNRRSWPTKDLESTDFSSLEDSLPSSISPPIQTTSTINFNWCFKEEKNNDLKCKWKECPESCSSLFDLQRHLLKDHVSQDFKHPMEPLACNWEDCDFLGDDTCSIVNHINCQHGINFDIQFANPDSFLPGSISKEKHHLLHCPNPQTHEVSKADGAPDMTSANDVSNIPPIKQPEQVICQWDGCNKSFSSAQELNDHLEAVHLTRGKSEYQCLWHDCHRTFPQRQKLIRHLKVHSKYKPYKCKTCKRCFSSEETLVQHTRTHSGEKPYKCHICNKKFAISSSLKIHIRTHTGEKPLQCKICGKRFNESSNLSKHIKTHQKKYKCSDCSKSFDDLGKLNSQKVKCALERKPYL
Description: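 Universal 'all 10-mer' protein binding microarrays (Agilent AMADID 015681) probed with GST-tagged S. cerevisiae TFs (full-length or DBD) made by in vitro transcription/translation (PURExpress), about 100-200 nM. Bound TF was detected with fluorescent anti-GST. Each ungapped 8-mer (which stands for itself and its reverse complement) is scored by the PBM enrichment score (E-score), a modified Wilcoxon-Mann-Whitney statistic from -0.5 to +0.5, computed with the Universal PBM Analysis Suite. Scale: above 0.35 generally sequence-specific binding.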
With TACTATAA the “PBM E-score” value was 0.249.
AAGGGTAT was tested, and the “PBM E-score” value was 0.421.
For ATGACCAC, the “PBM E-score” value was 0.289.
In the case of ATATCAGA, the “PBM E-score” value is reported as 0.0906.
In the case of ACGGTACC, the “PBM E-score” value is reported as 0.399.
For CCTAACTA, the “PBM E-score” value was 0.135.
CAAAACCA was tested, and the “PBM E-score” value was 0.311.
For AAATGGGT, the “PBM E-score” value was 0.265.
In the case of ACGATATC, the “PBM E-score” value is reported as 0.0333.
In the case of GCTCTTGA, the “PBM E-score” value is reported as -0.213.
With ACTTTAGC the “PBM E-score” value was -0.16.
For CGAATTCG, the “PBM E-score” value was -0.233.
With CCATTGAA the “PBM E-score” value was 0.174.
With ACCCAGCC the “PBM E-score” value was -0.139.
In the case of GCGCTGTA, the “PBM E-score” value is reported as -0.043.
For GTGGGTCA, the “PBM E-score” value was 0.211.
For CTCAACCA, the “PBM E-score” value was 0.00637.
For CAGGTTAA, the “PBM E-score” value was 0.325.
With CCAGTTTA the “PBM E-score” value was 0.073.
AACTGGCG was tested, and the “PBM E-score” value was -0.0757.
In the case of GAGAGAGC, the “PBM E-score” value is reported as -0.261.
With ACTAACCC the “PBM E-score” value was 0.271.
In the case of AACGGTTC, the “PBM E-score” value is reported as 0.107.
ATACCAAA was tested, and the “PBM E-score” value was 0.153.
AGGTCATC was tested, and the “PBM E-score” value was 0.373.
In the case of TCCAGCGA, the “PBM E-score” value is reported as -0.138.
For AGAACCCC, the “PBM E-score” value was 0.294.
For CGATAACG, the “PBM E-score” value was -0.174.
With GACAGTCA the “PBM E-score” value was -0.217.
With ACCCTGGA the “PBM E-score” value was 0.161.
For TATCGACA, the “PBM E-score” value was 0.0537.
ACGGTTCT was tested, and the “PBM E-score” value was 0.0709.
For CTAGTAGC, the “PBM E-score” value was -0.168.
With ACGTTACT the “PBM E-score” value was 0.143.
ACCCTCTA was tested, and the “PBM E-score” value was 0.355.
In the case of AACCCCCG, the “PBM E-score” value is reported as -0.149.
In the case of CTTTAACC, the “PBM E-score” value is reported as 0.405.
CCCTCTGA was tested, and the “PBM E-score” value was 0.0399.
In the case of CATAACAA, the “PBM E-score” value is reported as 0.179.
For CAGCTGGC, the “PBM E-score” value was -0.0978.
With GAGGTCAC the “PBM E-score” value was 0.392.
For TCTTCGAA, the “PBM E-score” value was 0.00843.
In the case of CGAAGTCG, the “PBM E-score” value is reported as 0.0486.
In the case of ATAGTTGC, the “PBM E-score” value is reported as 0.135.
With GACTCTCC the “PBM E-score” value was -0.236.
With CGTAGACC the “PBM E-score” value was -0.109.
With AGCCTGTG the “PBM E-score” value was -0.29.
With CGGTGACC the “PBM E-score” value was 0.327.
In the case of CTGAGGTA, the “PBM E-score” value is reported as 0.275.
With AGGGGTTC the “PBM E-score” value was 0.173.
With CGTGGTTA the “PBM E-score” value was 0.348.
AGGTCACA was tested, and the “PBM E-score” value was 0.359.
ACCCTGCG was tested, and the “PBM E-score” value was 0.422.
In the case of ATTCGACC, the “PBM E-score” value is reported as 0.0544.
With ACAGGGTA the “PBM E-score” value was 0.366.
GCAACCCC was tested, and the “PBM E-score” value was 0.342.
With GTGATAAC the “PBM E-score” value was 0.251.
In the case of AACCTCAA, the “PBM E-score” value is reported as 0.263.
For ATGGTTGC, the “PBM E-score” value was 0.0738.
In the case of AAGGTAGA, the “PBM E-score” value is reported as 0.106.
In the case of CCGGTGCG, the “PBM E-score” value is reported as 0.0015.
For CAGATACA, the “PBM E-score” value was 0.0912.
For AGCCACAA, the “PBM E-score” value was 0.153.
For CGTATCGA, the “PBM E-score” value was -0.133.
In the case of TGTTACAA, the “PBM E-score” value is reported as 0.098.
For AATGACCT, the “PBM E-score” value was 0.393.
For ACTAGCCG, the “PBM E-score” value was -0.177.
With GTCCTTTA the “PBM E-score” value was 0.132.
With CCGGTTAC the “PBM E-score” value was 0.398.
For AAAACCCT, the “PBM E-score” value was 0.362.
For CCTCTGAA, the “PBM E-score” value was -0.072.
CCGAAGCA was tested, and the “PBM E-score” value was -0.176.
With GGGGTTTA the “PBM E-score” value was 0.126.
CGGGCCAC was tested, and the “PBM E-score” value was 0.125.
With AGCTCGAG the “PBM E-score” value was -0.0098.
GTGAGCGA was tested, and the “PBM E-score” value was 0.1.
CGGGTTAA was tested, and the “PBM E-score” value was 0.356.
With GGAACCAA the “PBM E-score” value was 0.159.
ATACCCAA was tested, and the “PBM E-score” value was 0.247.
With CGACTGGA the “PBM E-score” value was -0.193.
With AAGCCTGC the “PBM E-score” value was -0.182.
TCCCTAGA was tested, and the “PBM E-score” value was -0.0192.
ATGACTCG was tested, and the “PBM E-score” value was -0.115.
For GGAGGGAA, the “PBM E-score” value was -0.213.
For ACCAGGGA, the “PBM E-score” value was -0.00163.
For ACCTTTAC, the “PBM E-score” value was 0.307.
GCGGGTAC was tested, and the “PBM E-score” value was 0.256.
